Experimental data as given in the supplement of paper PMC11732987, “Enantioselective OTUD7B fragment discovery through chemoproteomics screening and high-throughput optimisation” (Communications Chemistry, 2025).

How the values were obtained:
Assay in all cases: log2 ratio of Biotin-Ahx-Ub-VS probe labelling (fragment/DMSO); higher = less target engagement (more negative = stronger competition), active = hit call of the paper (q ≤ 0.05, log2 ratio ≤ -1)
Conditions in all cases: compound concentration: 200 uM; treatment time: 3 h
UniProt O00507 = target: UniProt O00507
Sequence of UniProt O00507 (O00507 whole entry, the tested form may be a part): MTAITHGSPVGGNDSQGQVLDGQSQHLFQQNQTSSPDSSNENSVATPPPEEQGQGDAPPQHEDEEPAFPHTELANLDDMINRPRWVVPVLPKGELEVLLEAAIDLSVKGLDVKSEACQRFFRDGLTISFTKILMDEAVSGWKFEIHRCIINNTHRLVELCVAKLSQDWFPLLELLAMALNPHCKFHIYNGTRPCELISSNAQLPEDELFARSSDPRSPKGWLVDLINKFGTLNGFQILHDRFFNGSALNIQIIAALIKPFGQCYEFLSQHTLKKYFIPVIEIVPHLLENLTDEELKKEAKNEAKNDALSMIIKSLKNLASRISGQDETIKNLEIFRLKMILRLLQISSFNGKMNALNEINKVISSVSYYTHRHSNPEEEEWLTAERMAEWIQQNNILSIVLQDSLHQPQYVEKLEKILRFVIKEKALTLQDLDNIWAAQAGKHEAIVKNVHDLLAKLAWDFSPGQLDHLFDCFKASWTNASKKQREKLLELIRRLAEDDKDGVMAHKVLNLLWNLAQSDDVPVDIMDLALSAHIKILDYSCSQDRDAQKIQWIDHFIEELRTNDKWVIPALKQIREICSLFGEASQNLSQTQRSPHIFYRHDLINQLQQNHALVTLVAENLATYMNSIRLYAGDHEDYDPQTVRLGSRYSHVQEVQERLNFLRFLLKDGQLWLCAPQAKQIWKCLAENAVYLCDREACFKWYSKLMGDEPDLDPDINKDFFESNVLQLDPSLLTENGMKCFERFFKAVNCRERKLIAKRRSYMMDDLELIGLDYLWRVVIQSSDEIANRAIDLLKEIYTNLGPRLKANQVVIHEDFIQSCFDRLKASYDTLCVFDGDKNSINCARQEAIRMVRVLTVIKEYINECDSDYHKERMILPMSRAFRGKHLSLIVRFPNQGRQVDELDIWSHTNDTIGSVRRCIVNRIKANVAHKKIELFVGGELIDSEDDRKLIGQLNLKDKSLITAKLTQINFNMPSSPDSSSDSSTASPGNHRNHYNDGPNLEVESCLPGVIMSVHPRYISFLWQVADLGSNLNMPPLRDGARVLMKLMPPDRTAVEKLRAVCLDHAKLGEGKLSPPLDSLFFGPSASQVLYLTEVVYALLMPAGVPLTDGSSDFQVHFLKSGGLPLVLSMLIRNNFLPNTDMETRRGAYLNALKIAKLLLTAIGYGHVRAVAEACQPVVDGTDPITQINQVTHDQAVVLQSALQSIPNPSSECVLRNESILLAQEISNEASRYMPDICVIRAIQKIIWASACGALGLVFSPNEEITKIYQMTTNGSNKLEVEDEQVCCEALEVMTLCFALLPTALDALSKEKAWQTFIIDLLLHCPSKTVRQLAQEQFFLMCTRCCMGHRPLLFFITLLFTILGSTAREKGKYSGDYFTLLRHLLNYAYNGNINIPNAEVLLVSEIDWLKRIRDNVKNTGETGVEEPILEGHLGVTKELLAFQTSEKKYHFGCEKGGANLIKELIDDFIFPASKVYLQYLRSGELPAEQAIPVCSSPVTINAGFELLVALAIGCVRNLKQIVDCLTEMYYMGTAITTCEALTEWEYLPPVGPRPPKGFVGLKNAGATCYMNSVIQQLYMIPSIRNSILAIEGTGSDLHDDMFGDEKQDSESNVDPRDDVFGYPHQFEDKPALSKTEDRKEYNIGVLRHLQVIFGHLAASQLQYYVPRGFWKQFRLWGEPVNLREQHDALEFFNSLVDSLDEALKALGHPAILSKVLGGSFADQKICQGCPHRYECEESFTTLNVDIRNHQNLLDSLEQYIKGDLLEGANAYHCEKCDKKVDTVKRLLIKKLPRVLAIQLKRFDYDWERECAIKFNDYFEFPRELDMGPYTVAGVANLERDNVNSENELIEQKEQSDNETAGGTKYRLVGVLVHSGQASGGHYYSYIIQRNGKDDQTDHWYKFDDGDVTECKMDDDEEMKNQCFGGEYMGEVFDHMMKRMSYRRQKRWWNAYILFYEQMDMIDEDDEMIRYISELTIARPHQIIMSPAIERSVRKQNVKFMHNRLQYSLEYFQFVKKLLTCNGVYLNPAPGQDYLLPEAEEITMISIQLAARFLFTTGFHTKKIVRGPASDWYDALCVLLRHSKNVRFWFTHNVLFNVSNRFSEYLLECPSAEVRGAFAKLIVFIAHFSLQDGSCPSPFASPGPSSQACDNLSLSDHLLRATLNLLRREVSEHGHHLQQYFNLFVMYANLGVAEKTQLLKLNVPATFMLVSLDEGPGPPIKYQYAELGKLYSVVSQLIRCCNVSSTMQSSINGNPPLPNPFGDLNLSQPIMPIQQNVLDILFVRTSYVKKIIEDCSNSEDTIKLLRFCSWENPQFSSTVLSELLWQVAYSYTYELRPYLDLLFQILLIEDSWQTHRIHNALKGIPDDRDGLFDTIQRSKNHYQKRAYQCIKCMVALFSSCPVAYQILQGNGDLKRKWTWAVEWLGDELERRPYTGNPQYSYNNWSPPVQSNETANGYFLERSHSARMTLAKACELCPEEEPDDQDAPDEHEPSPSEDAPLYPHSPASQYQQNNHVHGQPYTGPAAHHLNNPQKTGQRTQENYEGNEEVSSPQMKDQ
How it was run: (§1)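 HEK293T lysate (495 µg per sample, in Tris/CHAPS/IGEPAL buffer with protease inhibitors) was exposed in triplicate for 3 h to fragment at 200 µM or to vehicle, then to Biotin-Ahx-Ub-VS at 0.5 µM final for 1 h. Labelled DUBs were enriched on NeutrAvidin, digested with LysC and trypsin, and analysed by diaPASEF LC-MS/MS. Spectronaut label-free quantities were normalised to the global median, and values are average log2 ratios of fragment over vehicle from an unpaired t-test. Only proteins with ≥2 unique peptides were used.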

UniProt P51784 = target: UniProt P51784
Sequence of UniProt P51784 (P51784 whole entry): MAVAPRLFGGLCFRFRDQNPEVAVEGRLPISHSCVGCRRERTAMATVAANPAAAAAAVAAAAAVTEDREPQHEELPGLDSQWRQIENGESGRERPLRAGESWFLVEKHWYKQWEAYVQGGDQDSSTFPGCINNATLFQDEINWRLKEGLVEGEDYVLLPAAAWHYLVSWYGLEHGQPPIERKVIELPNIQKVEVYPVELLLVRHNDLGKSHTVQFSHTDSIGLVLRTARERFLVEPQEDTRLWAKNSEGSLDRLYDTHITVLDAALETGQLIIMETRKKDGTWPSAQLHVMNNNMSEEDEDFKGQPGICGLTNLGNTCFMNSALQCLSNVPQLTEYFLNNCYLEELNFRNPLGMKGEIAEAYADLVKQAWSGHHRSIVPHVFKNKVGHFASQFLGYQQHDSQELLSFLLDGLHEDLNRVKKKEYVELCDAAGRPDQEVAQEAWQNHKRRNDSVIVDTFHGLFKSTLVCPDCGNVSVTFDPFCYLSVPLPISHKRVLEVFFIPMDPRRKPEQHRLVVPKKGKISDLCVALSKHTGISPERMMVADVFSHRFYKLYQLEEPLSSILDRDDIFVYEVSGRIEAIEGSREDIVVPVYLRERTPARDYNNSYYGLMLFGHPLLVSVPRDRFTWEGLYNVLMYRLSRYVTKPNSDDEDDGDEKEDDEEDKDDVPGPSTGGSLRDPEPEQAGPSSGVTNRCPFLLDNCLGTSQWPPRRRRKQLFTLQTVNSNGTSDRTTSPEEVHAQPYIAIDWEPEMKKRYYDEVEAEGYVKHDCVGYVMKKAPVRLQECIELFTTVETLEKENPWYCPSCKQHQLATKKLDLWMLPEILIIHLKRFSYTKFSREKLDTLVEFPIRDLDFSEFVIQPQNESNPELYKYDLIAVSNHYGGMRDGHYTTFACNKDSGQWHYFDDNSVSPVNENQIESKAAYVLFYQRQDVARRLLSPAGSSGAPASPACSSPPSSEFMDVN
How it was run: as §1

UniProt Q5T2D3 = target: T1, UniProt Q5T2D3
T1 sequence (whole entry): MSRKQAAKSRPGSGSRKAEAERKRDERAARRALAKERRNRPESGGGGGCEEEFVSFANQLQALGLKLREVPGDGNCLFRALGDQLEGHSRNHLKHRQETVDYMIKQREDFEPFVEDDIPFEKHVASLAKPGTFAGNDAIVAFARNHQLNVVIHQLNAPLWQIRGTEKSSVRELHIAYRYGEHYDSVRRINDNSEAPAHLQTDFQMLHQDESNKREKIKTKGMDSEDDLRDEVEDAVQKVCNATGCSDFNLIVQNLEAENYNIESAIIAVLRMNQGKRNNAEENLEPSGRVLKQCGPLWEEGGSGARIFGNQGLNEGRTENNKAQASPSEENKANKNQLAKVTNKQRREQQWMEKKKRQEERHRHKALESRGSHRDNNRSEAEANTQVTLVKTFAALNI
How it was run: as §1

UniProt Q8TE49 = target: T2, UniProt Q8TE49
T2 sequence (whole entry): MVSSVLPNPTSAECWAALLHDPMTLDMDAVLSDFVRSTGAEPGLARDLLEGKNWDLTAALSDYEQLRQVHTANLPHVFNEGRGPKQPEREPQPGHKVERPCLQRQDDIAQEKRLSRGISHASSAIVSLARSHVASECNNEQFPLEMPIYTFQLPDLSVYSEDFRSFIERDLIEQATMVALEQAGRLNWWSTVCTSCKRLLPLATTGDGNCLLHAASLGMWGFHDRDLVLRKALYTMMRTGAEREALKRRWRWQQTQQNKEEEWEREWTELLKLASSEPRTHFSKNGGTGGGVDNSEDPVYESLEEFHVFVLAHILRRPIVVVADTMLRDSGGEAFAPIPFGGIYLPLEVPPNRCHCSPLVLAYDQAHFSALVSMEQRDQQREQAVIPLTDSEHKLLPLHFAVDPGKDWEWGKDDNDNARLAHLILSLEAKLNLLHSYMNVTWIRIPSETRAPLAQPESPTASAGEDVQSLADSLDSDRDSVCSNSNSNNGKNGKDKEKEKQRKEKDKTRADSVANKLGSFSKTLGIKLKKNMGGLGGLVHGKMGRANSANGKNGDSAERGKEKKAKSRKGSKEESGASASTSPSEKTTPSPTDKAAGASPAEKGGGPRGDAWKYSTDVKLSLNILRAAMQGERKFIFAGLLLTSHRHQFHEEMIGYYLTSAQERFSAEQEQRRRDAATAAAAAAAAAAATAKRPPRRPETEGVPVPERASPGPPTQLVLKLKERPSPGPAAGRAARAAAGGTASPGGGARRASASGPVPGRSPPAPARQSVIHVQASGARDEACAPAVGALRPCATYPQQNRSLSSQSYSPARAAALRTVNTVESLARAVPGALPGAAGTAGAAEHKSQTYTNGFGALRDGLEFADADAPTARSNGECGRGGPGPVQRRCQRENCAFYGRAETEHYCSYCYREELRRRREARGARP
How it was run: as §1

UniProt Q9P2H5 = target: T3, UniProt Q9P2H5
T3 sequence (whole entry): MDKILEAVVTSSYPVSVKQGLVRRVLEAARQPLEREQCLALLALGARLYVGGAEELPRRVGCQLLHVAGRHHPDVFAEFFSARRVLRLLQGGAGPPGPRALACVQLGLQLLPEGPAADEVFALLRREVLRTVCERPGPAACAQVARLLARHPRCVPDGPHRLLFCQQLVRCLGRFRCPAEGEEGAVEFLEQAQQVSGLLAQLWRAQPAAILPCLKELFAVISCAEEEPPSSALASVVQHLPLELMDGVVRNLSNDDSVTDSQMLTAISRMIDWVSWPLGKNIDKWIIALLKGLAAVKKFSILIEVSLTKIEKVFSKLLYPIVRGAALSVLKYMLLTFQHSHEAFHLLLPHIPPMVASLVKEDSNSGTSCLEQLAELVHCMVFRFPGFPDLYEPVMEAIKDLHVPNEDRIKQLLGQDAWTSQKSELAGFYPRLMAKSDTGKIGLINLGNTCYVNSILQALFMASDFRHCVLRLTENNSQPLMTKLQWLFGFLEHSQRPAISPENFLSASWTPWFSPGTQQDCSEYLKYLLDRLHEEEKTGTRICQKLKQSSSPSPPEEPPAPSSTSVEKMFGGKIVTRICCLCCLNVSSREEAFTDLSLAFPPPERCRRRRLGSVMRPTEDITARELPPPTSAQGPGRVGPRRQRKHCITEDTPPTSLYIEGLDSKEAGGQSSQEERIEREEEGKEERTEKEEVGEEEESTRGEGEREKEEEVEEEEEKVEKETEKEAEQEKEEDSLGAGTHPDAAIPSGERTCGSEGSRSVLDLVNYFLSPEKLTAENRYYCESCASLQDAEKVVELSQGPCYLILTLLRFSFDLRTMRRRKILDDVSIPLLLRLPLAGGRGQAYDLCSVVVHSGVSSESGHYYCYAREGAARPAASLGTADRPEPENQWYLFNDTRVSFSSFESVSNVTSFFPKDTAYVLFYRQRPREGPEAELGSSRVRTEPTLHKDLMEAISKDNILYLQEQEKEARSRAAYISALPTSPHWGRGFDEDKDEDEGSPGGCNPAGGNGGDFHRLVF
How it was run: as §1

UniProt Q9UGI0 = target: T4, UniProt Q9UGI0
T4 sequence (whole entry): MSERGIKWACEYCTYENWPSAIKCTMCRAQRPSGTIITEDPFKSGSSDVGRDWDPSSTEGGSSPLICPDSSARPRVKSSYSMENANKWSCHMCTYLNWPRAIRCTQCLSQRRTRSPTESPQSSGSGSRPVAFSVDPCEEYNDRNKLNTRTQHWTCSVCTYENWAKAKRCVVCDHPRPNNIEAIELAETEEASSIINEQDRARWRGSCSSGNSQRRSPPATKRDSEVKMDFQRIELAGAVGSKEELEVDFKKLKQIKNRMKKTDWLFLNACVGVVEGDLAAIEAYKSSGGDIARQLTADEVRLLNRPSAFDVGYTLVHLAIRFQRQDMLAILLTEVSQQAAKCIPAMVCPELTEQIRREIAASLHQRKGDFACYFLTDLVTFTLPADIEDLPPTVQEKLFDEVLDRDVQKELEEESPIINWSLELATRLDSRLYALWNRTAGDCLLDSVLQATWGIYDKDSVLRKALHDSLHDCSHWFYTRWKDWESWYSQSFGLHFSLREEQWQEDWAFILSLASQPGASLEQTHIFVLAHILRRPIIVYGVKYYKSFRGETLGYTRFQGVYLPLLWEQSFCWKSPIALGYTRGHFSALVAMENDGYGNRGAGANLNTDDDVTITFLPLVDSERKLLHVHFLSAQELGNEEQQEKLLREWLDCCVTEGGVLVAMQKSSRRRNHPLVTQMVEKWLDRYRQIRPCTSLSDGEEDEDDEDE
How it was run: as §1

YOD1 = target: T5, YOD1 (UniProt Q5VVQ6)
T5 sequence (whole entry): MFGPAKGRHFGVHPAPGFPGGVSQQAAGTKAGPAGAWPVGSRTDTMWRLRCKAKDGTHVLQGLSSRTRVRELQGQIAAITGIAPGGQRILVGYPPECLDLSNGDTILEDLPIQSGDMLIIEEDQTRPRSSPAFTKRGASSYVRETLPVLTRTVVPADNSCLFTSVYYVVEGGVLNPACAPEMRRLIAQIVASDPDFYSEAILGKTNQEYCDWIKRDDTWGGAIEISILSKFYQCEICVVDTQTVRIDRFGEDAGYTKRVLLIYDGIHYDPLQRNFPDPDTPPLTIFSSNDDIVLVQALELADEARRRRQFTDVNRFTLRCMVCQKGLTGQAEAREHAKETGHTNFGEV
How it was run: as §1

Measured: log2 ratio of Biotin-Ahx-Ub-VS probe labelling

Cc1ccc(CN(C)C(=O)CCl)o1
inactive: UniProt O00507 0.383 | UniProt P51784 0.146 | UniProt Q5T2D3 -0.109 | UniProt Q8TE49 -0.671 | UniProt Q9P2H5 -0.321 | UniProt Q9UGI0 -0.57 | YOD1 0.384

CN(CCC(O)c1ccc(Br)cc1)C(=O)CCl (stereo not given)
inactive: UniProt O00507 -0.198 | UniProt P51784 -0.124 | UniProt Q5T2D3 -0.111 | UniProt Q9P2H5 -0.328 | UniProt Q9UGI0 -0.555 | YOD1 0.00847
active: UniProt Q8TE49 -1.29

O=C(CCl)N(Cc1ccsc1)C1CC1
inactive: UniProt O00507 -0.302 | UniProt P51784 -0.0887 | UniProt Q5T2D3 -0.0506 | UniProt Q8TE49 -0.101 | UniProt Q9P2H5 0.0505 | UniProt Q9UGI0 -0.949 | YOD1 -0.0601

O=C(CCl)N(C1CCCC1)C1CCS(=O)(=O)C1 (stereo not given)
inactive: UniProt O00507 0.335 | UniProt P51784 -0.112 | UniProt Q5T2D3 -0.128 | UniProt Q8TE49 -0.372 | UniProt Q9P2H5 -0.386 | UniProt Q9UGI0 -0.121 | YOD1 0.15

Cc1ccc2nnc(CNC(=O)CCl)n2c1
inactive: UniProt O00507 0.487 | UniProt P51784 -0.0917 | UniProt Q5T2D3 -0.119 | UniProt Q8TE49 -0.36 | UniProt Q9P2H5 -0.342 | UniProt Q9UGI0 0.244 | YOD1 0.241
